Measurements taken from PubChem BioAssay (NCI).
The panel holds about 79,000 compounds, 15% with a hit somewhere; the sample as a whole holds those more often. Active and inactive are the calls of the source. No stated cut-off is given here; in the data, active means growth inhibition above about 70%; inactive means the rest.

Columns and labels:
[1] = NCI Yeast Anticancer Drug Screen. Data for the wt1 strain (AID 149);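 further: 0% = growth of vehicle-treated wt1 cultures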; conditions: S. cerevisiae wt1 strain (SPY 50644) growth inhibition, hits give high values
Procedure, shortened: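 wt1 yeast, compound-treated; % growth inhibition vs vehicle control.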

[2] = NCI Yeast Anticancer Drug Screen. Data for the rad50EPP+ strain (AID 151);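 further: 0% = growth of vehicle-treated control cultures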; conditions: S. cerevisiae rad50 mutant strain, hits give high values
Procedure, shortened: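 Genetically defined yeast (rad50EPP+, DNA damage repair alteration) is grown with compound, and inhibition of growth is expressed relative to vehicle-treated controls.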

[3] = NCI Yeast Anticancer Drug Screen. Data for the mgt1 strain (AID 153); conditions: S. cerevisiae mgt1 mutant growth inhibition, hits give high values
Procedure, shortened: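 In the mgt1 strain, test compounds were added and growth inhibition was determined relative to vehicle-treated controls.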

[4] = NCI Yeast Anticancer Drug Screen. Data for the rad50 strain (AID 155);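 further: 0% = growth of vehicle-only cultures of the same strain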; conditions: S. cerevisiae rad50 strain growth inhibition, hits give high values
Procedure, shortened: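 Genetically altered yeast (DNA repair pathway); compound treatment; growth inhibition vs vehicle ctrl.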

[5] = NCI Yeast Anticancer Drug Screen. Data for the mec2-1 strain (AID 157); conditions: S. cerevisiae mec2-1 strain, hits give high values
Procedure, shortened: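 Each compound was tested on mec2-1 yeast, a strain altered in DNA damage repair or cell cycle control. Growth inhibition is reported relative to vehicle.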

[6] = NCI Yeast Anticancer Drug Screen. Data for the CLN2oe strain (AID 163);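 further: 0% = growth of vehicle-only control cultures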; conditions: S. cerevisiae CLN2oe strain, hits give high values
Procedure, shortened: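 First, the altered yeast strain was treated with each compound; second, its growth was measured; finally, inhibition was derived by comparison with vehicle controls.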

[7] = NCI Yeast Anticancer Drug Screen. Data for the cln2 rad14 strain (AID 165);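 further: 0% = growth equal to vehicle treated cultures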; conditions: S. cerevisiae cln2 rad14 strain, hits give high values
Procedure, shortened: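 Test compounds were added to cln2 rad14 yeast cultures; inhibition of growth was then determined by comparison with vehicle treatment.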

[8] = NCI Yeast Anticancer Drug Screen. Data for the bub3 strain (AID 167); conditions: S. cerevisiae bub3 mutant strain, hits give high values
Procedure, shortened: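 Yeast carrying a defined mutation is treated with each compound, and growth is compared with that of vehicle-exposed cells to give inhibition.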

[9] = NCI Yeast Anticancer Drug Screen. Data for the mlh1 strain (AID 171);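 further: 0% = growth of vehicle-treated control cultures of the same strain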; conditions: S. cerevisiae mlh1 strain growth inhibition, hits give high values
Procedure, shortened: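 Inhibition values reflect reduced yeast growth in the presence of compound, referenced to vehicle controls, using a strain chosen for its alteration in DNA repair or cell cycle control.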

[10] = NCI Yeast Anticancer Drug Screen. Data for the sgs1 strain (AID 173);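 further: 0% = growth of vehicle-only control cultures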; conditions: S. cerevisiae sgs1 mutant, hits give high values
Procedure, shortened: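 Vehicle-treated cultures served as reference for growth inhibition of a yeast strain altered in DNA damage repair or cell cycle control after compound exposure.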

[11] = NCI Yeast Anticancer Drug Screen. Data for the mlh1 rad18 strain (AID 175); conditions: S. cerevisiae mlh1 rad18 strain growth inhibition, hits give high values
Procedure, shortened: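 Inhibition values reflect reduced growth of mutant yeast versus vehicle-treated controls following compound exposure; the mutations affect DNA damage repair.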

[12] = NCI Yeast Anticancer Drug Screen. Data for the rad18 strain (AID 177); conditions: S. cerevisiae rad18 mutant growth inhibition, hits give high values
Procedure, shortened: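 Steps: expose repair-mutant yeast to compound; measure growth; express as inhibition relative to vehicle control.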

[13] = NCI Yeast Anticancer Drug Screen. Data for the rad14 strain (AID 159);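 further: 0% = growth of vehicle-treated control cultures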; conditions: S. cerevisiae rad14 strain growth inhibition, hits give high values
Procedure, shortened: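 Test compounds were applied to a repair-deficient yeast strain. Its growth was then compared with that of cultures given vehicle alone, and inhibition was expressed relative to those controls.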

[14] = NCI Yeast Anticancer Drug Screen. Data for the sgs1 mgt1 strain (AID 161);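 further: 0% = growth of cultures given vehicle only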; conditions: S. cerevisiae sgs1 mgt1 strain, hits give high values
Procedure, shortened: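 Read-out: growth inhibition vs vehicle controls. Cells: mutant yeast strain deficient in DNA damage repair.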

[15] = NCI Yeast Anticancer Drug Screen. Data for the wt2 strain (AID 169);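 further: 0% = growth of vehicle-treated yeast cultures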; conditions: S. cerevisiae wt2 strain growth inhibition, hits give high values
Procedure, shortened: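 The panel's yeast strains carry defined changes in DNA repair or cell cycle genes. Each strain is grown with compound, and growth loss is scored relative to vehicle.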

[16] = at 5.0 µM (retest, dose inferred, filed as 0.5)
[17] = at 50.0 µM (retest, dose inferred, filed as 5.0)

Measured: growth inhibition

CN(C)N=Nc1ccc(NC=O)cc1
inactive: [1]; at 1.2 µM -2% | [1]; at 3.7 µM 1% | [1]; at 11.0 µM 9% | [2]; at 1.2 µM 11% | [2]; at 3.7 µM 6% | [2]; at 11.0 µM 8% | [3]; at 1.2 µM 20% | [3]; at 3.7 µM 27% | [3]; at 11.0 µM 23% | [4]; at 1.2 µM 5% | [4]; at 3.7 µM 4% | [4]; [16] 23% | [4]; at 11.0 µM 17% | [4]; [17] 67% | [5]; at 1.2 µM 0% | [5]; at 3.7 µM 13% | [5]; [16] 23% | [5]; at 11.0 µM 20% | [5]; [17] 47% | [6]; at 1.2 µM 31% | [6]; at 3.7 µM 27% | [6]; at 11.0 µM 49% | [7]; [16] -7% | [7]; [17] -19% | [8]; at 1.2 µM 15% | [8]; at 3.7 µM 18% | [8]; [16] -3% | [8]; at 11.0 µM 27% | [8]; [17] -22% | [9]; at 1.2 µM 2% | [9]; at 3.7 µM -7% | [9]; at 11.0 µM 6% | [10]; at 1.2 µM 2% | [10]; at 3.7 µM -5% | [10]; at 11.0 µM 8% | [11]; [16] 32% | [11]; [17] 65% | [12]; at 1.2 µM 19% | [12]; at 3.7 µM 24% | [12]; at 11.0 µM 35%
active: [1]; at 33.0 µM 92% | [1]; at 100.0 µM 99% | [2]; at 33.0 µM 86% | [2]; at 100.0 µM 98% | [3]; at 33.0 µM 88% | [3]; at 100.0 µM 99% | [4]; at 33.0 µM 97% | [4]; at 50.0 µM 89.7% | [4]; at 100.0 µM 99% | [5]; at 33.0 µM 90% | [5]; at 50.0 µM 91.8% | [5]; at 100.0 µM 99% | [6]; at 33.0 µM 98% | [6]; at 100.0 µM 99% | [7]; at 50.0 µM 85.2% | [8]; at 33.0 µM 94% | [8]; at 50.0 µM 78.7% | [8]; at 100.0 µM 99% | [9]; at 33.0 µM 91% | [9]; at 100.0 µM 99% | [10]; at 33.0 µM 93% | [10]; at 100.0 µM 99% | [11]; at 50.0 µM 87.4% | [12]; at 33.0 µM 98% | [12]; at 100.0 µM 99%

COc1ccc2c(Cc3c4ccccc4cc4ccccc34)cncc2c1O
active: [1]; at 100.0 µM 93% | [3]; at 100.0 µM 93% | [4]; [17] 98% | [4]; at 50.0 µM 93.9% | [4]; at 100.0 µM 90% | [5]; [17] 97% | [5]; at 50.0 µM 91.5% | [5]; at 100.0 µM 86% | [13]; at 33.0 µM 95% | [13]; at 100.0 µM 93% | [14]; [17] 95% | [14]; at 50.0 µM 92.8% | [7]; [17] 96% | [7]; at 50.0 µM 80.2% | [8]; [17] 97% | [8]; at 50.0 µM 87.7% | [8]; at 100.0 µM 85% | [15]; at 33.0 µM 91% | [15]; at 100.0 µM 93% | [9]; at 100.0 µM 91% | [10]; at 33.0 µM 89% | [10]; at 100.0 µM 91% | [11]; [16] 80% | [11]; [17] 97% | [11]; at 50.0 µM 95.6% | [12]; at 33.0 µM 86% | [12]; at 100.0 µM 88%
inactive: [1]; at 1.2 µM 2% | [1]; at 3.7 µM 4% | [1]; at 11.0 µM 12% | [1]; at 33.0 µM 56% | [3]; at 1.2 µM 3% | [3]; at 3.7 µM 6% | [3]; at 11.0 µM 11% | [3]; at 33.0 µM 42% | [4]; at 1.2 µM 4% | [4]; at 3.7 µM 6% | [4]; [16] 51% | [4]; at 11.0 µM 26% | [4]; at 33.0 µM 68% | [5]; at 1.2 µM 4% | [5]; at 3.7 µM 7% | [5]; [16] 19% | [5]; at 11.0 µM 12% | [5]; at 33.0 µM 33% | [13]; at 1.2 µM 6% | [13]; at 3.7 µM 7% | [13]; at 11.0 µM 27% | [14]; [16] 30% | [6]; at 1.2 µM 5% | [6]; at 3.7 µM 7% | [6]; at 11.0 µM 9% | [6]; at 33.0 µM 18% | [6]; at 100.0 µM 68% | [7]; [16] -2% | [8]; at 1.2 µM 5% | [8]; at 3.7 µM 8% | [8]; [16] 8% | [8]; at 11.0 µM 19% | [8]; at 33.0 µM 45% | [15]; at 1.2 µM 1% | [15]; at 3.7 µM 4% | [15]; at 11.0 µM 18% | [9]; at 1.2 µM 4% | [9]; at 3.7 µM 7% | [9]; at 11.0 µM 15% | [9]; at 33.0 µM 60% | [10]; at 1.2 µM 2% | [10]; at 3.7 µM 8% | [10]; at 11.0 µM 36% | [12]; at 1.2 µM 9% | [12]; at 3.7 µM 4% | [12]; at 11.0 µM 25%
